Several values for one entry are separate records, joined by “and”; a condition that tells them apart may be missing. Identical values can stand only once. Where a structure was tested more than once in an assay, its records may differ in their call. Activity calls are given as the source filed them. The calls were made as follows: active = hit-call score of the fitted dose curve at least 0.9, where 1 is the maximum; inactive = score below 0.9.

Read-out in the assay: Interleukin-8 (IL8), CXCL8 (gene 3576)
Kind of assay: BSK_KF3CT_IL8: BioMAP Diversity Plus: KF3CT Assay for Interleukin-8 (IL8) Biomarker Activity (AID 2284254). The following applies: primary human keratinocytes with fibroblasts. How it is done:
BSK_KF3CT is a cell-based, multiplexed-readout assay that uses keratinocytes and foreskin fibroblasts, a human skin primary cell co-culture, with measurements taken at 24 hours after chemical dosing in a 96-well plate.BSK_KF3CT_IL8 is an assay component measured in the BSK_KF3CT assay. It measures IL-8 antibody related to regulation of gene expression using ELISA technology.Data from the assay component BSK_KF3CT_IL8 was analyzed at the endpoint, BSK_KF3CT_IL8, in the positive analysis fitting direction relative to DMSO as the negative control and baseline of activity. Using a type of binding reporter, gain or loss-of-signal activity can be used to understand protein changes. To generalize the intended target to other relatable targets, this assay endpoint is annotated to the 'cytokine' intended target family, where the subfamily is 'interleukins'.
The levels of cell surface (or secreted, indicated by the prefix "s") biomarker endpoints were measured by ELISA. Overt cytotoxicity to cells in confluent adherent cultures (all systems other than the BT system) was assessed by measuring total protein levels using sulforhodamine B (SRB) staining in parallel cultures at the time of biomarker measurements, indicated as SRB endpoints. For proliferation assays for adherent cell types, individual cell types are cultured at sub-confluence and relative cell numbers quantified by SRB staining at time points optimized for each system (48 h: 3C and CASM3C systems; 72 h: BT and HDF3CGF systems; 96 h: SAg system). SRB was performed by staining cells with 0.1% SRB after fixation with 10% TCA and reading wells at 560 nm.Viability and proliferation of PBMC (T cells) was quantified by Alamar Blue reduction for the SAg and BT systems. For PBMC viability (referred to as PBMC Cytotoxicity within the assay endpoint names), cells were plated (75,000/well in a 96-well plate) and then chemical samples added for 1 h before addition of activators, SEB and TSST-1 (20 ng/mL final concentration each). Cells were incubated for 90 h. Then, Alamar Blue (20 uL/well) (Invitrogen, Cat DAL1100) was added for 6 h, and the plates were read with a fluorescence microplate reader at 546/580 nm (excitation/emission). For PBMC proliferation, cells were plated and activated as above but incubated for only 16 h prior to addition of Alamar Blue. Plates were read after 6 h.
`FC(F)(F)C(F)(F)C(F)(F)CI`: the outcome was inactive.

As for `Cc1ccc(S(=O)(=O)OCC(F)(F)C(F)(F)C(F)(F)C(F)(F)C(F)(F)C(F)F)cc1`, the result was inactive.

As to `FC(F)(F)C(F)(F)CNCC(F)(F)C(F)(F)F`, the outcome was inactive.

For `O=C(O)C(F)(F)C(F)(F)C(F)(F)C(F)(F)C(F)(F)C(F)(F)C(F)(F)C(F)(F)Cl`, the AC50 (commonly the concentration at which the activity in the assay is half-maximal) is 55.2 µM (active) and 45.8 µM (active).

Take `NC(=O)C(F)(F)C(F)(F)C(F)(F)C(F)(F)F`: the result was inactive.

As to `CCCCCCOC(=O)c1ccccc1O`, the result was inactive.

For the compound `O=C(O)C(F)(OC(F)(F)C(F)(OC(F)(F)C(F)(OC(F)(F)C(F)(F)C(F)(F)F)C(F)(F)F)C(F)(F)F)C(F)(F)F` (stereo not given), the outcome was inactive.

For `O=C(CC(=O)C(F)(F)C(F)(F)F)C(F)(F)F`, the outcome was inactive.

In the case of `FC1CC(F)(F)C(F)(F)C1(F)F` (stereo not given), the outcome was inactive.

As to `FC(F)(F)C(F)(F)C(F)(F)C(F)(F)C(F)(F)CCI`, the outcome was inactive.

As to `O=S(=O)(O)C(F)(F)C(F)(F)C(F)(F)C(F)(F)C(F)(F)C(F)(F)C(F)(F)F`, the result was inactive.

`O=C(O)C(F)(F)C(F)(F)F`: the result was inactive.

With `OCC(F)(F)C(F)(F)C(F)(F)C(F)(F)C(F)(F)C(F)F`, the result was inactive.

As for `FC(F)(F)C(F)(F)C(F)(F)C(F)(F)C(F)(F)C(F)(F)C(F)(F)C(F)(F)CCS`, the result was inactive.

As for `O=C(O)C(F)(F)C(F)(F)C(F)(F)C(F)(F)F`, the result was inactive.

`O=C(Cl)C(F)(F)C(F)(F)C(F)(F)C(F)(F)C(F)(F)C(F)(F)C(F)(F)C(F)(F)F`: the AC50 was 30 µM (active) and the result was inactive.

Take `C=C(C)C(=O)OCCC(F)(F)C(F)(F)C(F)(F)C(F)(F)C(F)(C(F)(F)F)C(F)(F)F`: the outcome was inactive.

In the case of `FC(F)(I)C(F)(F)C(F)(F)C(F)(F)I`, the outcome was inactive; the AC50 is 45.8 µM (active) and 47.4 µM (active).

Turning to `C=C(C)C(=O)OCC(F)(F)C(F)(F)C(F)(F)F`, the result was inactive.

Consider `N=C(N)C(F)(F)C(F)(F)C(F)(F)C(F)(F)C(F)(F)C(F)(F)C(F)(F)F`, for which the result was inactive.

For the compound `O=C(O)C(F)(F)C(F)(F)OC(F)(F)F`, the outcome was inactive.

As to `O=P(O)(O)OCCC(F)(F)C(F)(F)C(F)(F)C(F)(F)C(F)(F)C(F)(F)F`, the outcome was inactive.

In the case of `FC(F)(F)C(F)(F)C(F)(F)C(F)(F)C(F)(F)C(F)(F)CC1CO1` (stereo not given), the result was inactive.

On to `O=S(=O)(OCCOC(F)(F)F)C(F)(F)F`, for which the outcome was inactive.

Turning to `OCCCC(F)(F)C(F)(F)C(F)(F)F`, the outcome was inactive.

Turning to `O=C(O)C(F)(OC(F)(F)C(F)(OC(F)(F)C(F)(F)C(F)(F)F)C(F)(F)F)C(F)(F)F` (stereo not given), the result was inactive.

Turning to `CCO[Si](CCC(F)(F)C(F)(F)C(F)(F)C(F)(F)C(F)(F)C(F)(F)F)(OCC)OCC`, the result was inactive.

On to `O=C(O)C(F)(F)C(F)(F)C(F)(F)C(F)(F)C(F)(F)C(F)(F)C(F)(F)C(F)(F)C(F)(F)C(F)F`, for which the outcome was inactive.

Consider `FC(F)(F)C(F)(F)C(F)(F)C(F)(F)C(F)(F)C(F)(F)C(F)(F)C(F)(F)F`, for which the result was inactive.

In the case of `OCC(F)(F)C(F)(F)C(F)(F)C(F)F`, the outcome was inactive.

Turning to `OCCCC(F)(F)C(F)(F)C(F)(F)C(F)(F)C(F)(F)C(F)(F)C(F)(F)F`, the AC50 is 49.3 µM (active) and 46.4 µM (active).

Turning to `O=C(O)C=C(C(F)(F)F)C(F)(F)F`, the result was inactive.

Turning to `FC(F)(F)C(F)(F)C(F)(F)C(F)(F)C(F)(F)C(F)(F)C(F)(F)Br`, the outcome was inactive.

Consider `C=CC(=O)OCC(F)(F)C(F)(F)C(F)(F)C(F)(F)COC(=O)C=C`, for which the AC50 is 17.3 µM (active) and 18.9 µM (active).

Take `O=C(O)C(F)(F)C(F)(F)C(F)F`: the result was inactive.

Consider `FC(F)(F)C(F)(F)C(F)(F)C(F)(F)C(F)(F)C(F)(F)C(F)(F)I`, for which the outcome was inactive.

As for `FC(F)(F)C(F)(F)C(F)(F)C(F)(F)CCI`, the outcome was inactive.

Turning to `C=CC(F)(F)C(F)(F)C(F)(F)C(F)(F)C(F)(F)C(F)(F)C(F)(F)C(F)(F)F`, the result was inactive.
